According to PubChem BioAssay:
A number with no mark means an inactive call. Activity calls are given as the source filed them.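 Rule for the calls, unless noted: active = viability at or under a set limit in both replicates, limit being median viability minus 3 SD (cut at about 48% in these data, passing the limit was not always enough); inconclusive = at or under the limit in just one replicate; inactive = at or above the limit in both replicates.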

Experiment: SK-BR-3 cell growth inhibitors, pilot screen, 24 h, human (AID 572;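 active = viability at or below 10% of carrier control in both of two separate runs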;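 note: compound exposure lasted between 18 and 24 h rather than exactly 24 h; 100% = carrier-treated control wells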)
Settings: SK-BR-3 viability, CellTiter-Glo luminescence, at 10 µM, stronger effect = lower value

**Q.** With `Clc1ccc(C2=Nn3c(nnc3-c3n[nH]c4c3CCC4)SC2)cc1Cl` as the compound, how does the viability read?
**A.** Its viability is 102%.

**Q.** Which viability does the source give for `C(=C\c1ccccc1)/CSc1nnc(-c2ccccn2)n1Cc1ccco1` here?
**A.** The viability was 84%.

**Q.** For `CC(C)Cn1c2c(c(O)c(C(=O)Nc3ncccc3O)c1=O)CCCC2`, which viability is on record?
**A.** The viability was 91%.

**Q.** For `Oc1ccc(/C=C/c2cc(O)cc(O)c2)cc1`, which viability is on record?
**A.** The viability was 115%.

**Q.** For `N#Cc1ccccc1Cn1c(=O)n(Cc2ccc(C(=O)NCc3ccco3)cc2)c(=O)c2ccccc21`, which viability is on record?
**A.** Its viability is 73%.

**Q.** With `CO[C@H]1C[C@@H]2CC[C@@H](C)[C@@](O)(O2)C(=O)C(=O)N2CCCC[C@H]2C(=O)O[C@H]([C@H](C)C[C@@H]2CC[C@@H](O)[C@H](OC)C2)CC(=O)[C@H](C)C=C(C)[C@@H](O)[C@@H](OC)C(=O)[C@H](C)C[C@H](C)C=CC=CC=C1C` as the compound, how does the viability read?
**A.** The viability was 113%.

**Q.** With `COc1ccc(-n2cc(-c3ccccc3)c3c(N4CCN(CCO)CC4)ncnc32)cc1` as the compound, how does the viability read?
**A.** Its viability is 100%.

**Q.** For `O=C(O)c1cc(O)c2c(c1)C(=O)c1cccc(O)c1C2=O`, which viability is on record?
**A.** Its viability is 87%.

**Q.** Which viability does the source give for `C(=C\c1ccccc1)/CN1CCN(C(c2ccccc2)c2ccccc2)CC1` here?
**A.** Its viability is 90%.

**Q.** For `Oc1cccc(Nc2nc(NCC3CCCO3)c3ccccc3n2)c1` (configuration not stated), which viability is on record?
**A.** The viability was 73%.

**Q.** For `Clc1ccc(OCc2nnc(SCCN3CCCCC3)n2Cc2ccco2)cc1`, which viability is on record?
**A.** The viability was 90%.

**Q.** With `CCC(=O)Oc1ccc(/C(CC)=C(\CC)c2ccc(OC(=O)CC)cc2)cc1` as the compound, how does the viability read?
**A.** Its viability is 131%.

**Q.** For `O=S(=O)(c1cccc2cnccc12)N1CCCNCC1`, which viability is on record?
**A.** Its viability is 140%.

**Q.** With `O=C(Nc1ccc2nn(-c3ccccc3)nc2c1)c1ccc(Br)o1` as the compound, how does the viability read?
**A.** The viability was 67.5%.

**Q.** For `CCc1oc2ccccc2c1C(=O)c1cc(Br)c(O)c(Br)c1`, which viability is on record?
**A.** Its viability is 95%.

**Q.** Which viability does the source give for `O=C(Nc1ccc2oc(Cc3ccc(Cl)cc3)nc2c1)c1cccnc1` here?
**A.** Its viability is 103%.

**Q.** For `CC(=O)Nc1ccccc1OCC(=O)c1cc(C)n(Cc2cccs2)c1C`, which viability is on record?
**A.** The viability was 92%.

**Q.** Which viability does the source give for `O=C(CCCN1CCC(O)(c2ccc(Cl)cc2)CC1)c1ccc(F)cc1` here?
**A.** The viability was 79%.

**Q.** For `COC(=O)c1ccccc1NC(=O)Cn1c(-c2nonc2N)nc2ccccc21`, which viability is on record?
**A.** Its viability is 70.5%.

**Q.** Which viability does the source give for `CCCCC[C@H](O)/C=C/[C@H]1C=CC(=O)[C@@H]1C/C=C\CCCC(=O)O` here?
**A.** Its viability is 111%.

**Q.** For `Cc1ccc(-c2cc(C(F)F)nc(NCC3CCCO3)n2)cc1` (configuration not stated), which viability is on record?
**A.** Its viability is 86%.

**Q.** For `CCc1nnc(NC(=O)c2ccc(S(=O)(=O)N(CC(C)C)CC(C)C)cc2)o1`, which viability is on record?
**A.** Its viability is 77%.

**Q.** Which viability does the source give for `COc1ccc(Br)cc1-c1noc(-c2ccccc2)n1` here?
**A.** The viability was 99%.

**Q.** With `Fc1ccc(C(c2ccc(F)cc2)N2CCN(C/C=C/c3ccccc3)CC2)cc1` as the compound, how does the viability read?
**A.** Its viability is 89%.

Experiment: growth inhibitors of H69AR lung tumor, primary screen, human, duplicate replicates (AID 580);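 note: 100% = mean luminescence of untreated wells and 0% = no signal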
Settings: H69AR lung tumor cells viability, ATP luminescence, 72 h; at 10 µM; stronger effect = lower value

**Q.** For `Cc1cccn2c(=O)c3cc(C(=O)NC4CCCC4)c(=N)n(C4CCCC4)c3nc12`, which viability is on record?
**A.** Its viability is 27.6% (active).

**Q.** For `Cc1ccc(Cl)cc1N1CCN(C(=O)c2cn(C)c(=O)c3c2c2ccccc2n3C)CC1`, which viability is on record?
**A.** Its viability is 3.07% (active).

**Q.** With `Cc1cc(C)c2ccc(N)nc2c1O` as the compound, how does the viability read?
**A.** The viability was 21.4% (active).

**Q.** For `CCC(=O)Oc1ccc(C(CC)C(CC)c2ccc(OC(=O)CC)cc2)cc1` (configuration not stated), which viability is on record?
**A.** The viability was 85.8%.

**Q.** For `CN1CCN(C2=Nc3cc(Cl)ccc3Nc3ccccc32)CC1`, which viability is on record?
**A.** Its viability is 68%.

**Q.** Which viability does the source give for `COc1ccccc1NC(=O)c1oc2ccccc2c1NC(=O)c1cc(OC)c(OC)c(OC)c1` here?
**A.** The viability was 16.9% (active).

**Q.** With `O=C(O)c1ccc2c3c(ncnc13)-c1ccccc1C2=O` as the compound, how does the viability read?
**A.** Its viability is 80.3%.

**Q.** Which viability does the source give for `Cc1nnc(NCc2n[nH]c(=O)c3ccccc23)c2ccccc12` here?
**A.** Its viability is 67.1%.

**Q.** For `CCN(CC)S(=O)(=O)c1ccc2[nH]cc(C(=O)NCCC3=CCCCC3)c(=O)c2c1`, which viability is on record?
**A.** Its viability is 3.36% (active).

**Q.** For `CCCCn1c(SCc2ccc(Cl)cc2)nc2c1c(=O)[nH]c(=O)n2C`, which viability is on record?
**A.** Its viability is 76.7%.

**Q.** Which viability does the source give for `COc1cc2c(C#N)c(N3CCN(c4ccccc4OC)CC3)nc(N)c2c(N)n1` here?
**A.** The viability was 67.8%.

**Q.** With `COc1ccc(Cl)cc1C(=O)NCCc1ccc(S(=O)(=O)NC(=O)NC2CCCCC2)cc1` as the compound, how does the viability read?
**A.** Its viability is 93.5%.

**Q.** Which viability does the source give for `Clc1ccc(C2=Nn3c(nnc3-c3n[nH]c4c3CCC4)SC2)cc1Cl` here?
**A.** The viability was 9% (active).

**Q.** With `C(=C\c1ccccc1)/CSc1nnc(-c2ccccn2)n1Cc1ccco1` as the compound, how does the viability read?
**A.** Its viability is 21.4% (active).

**Q.** For `Oc1ccc(/C=C/c2cc(O)cc(O)c2)cc1`, which viability is on record?
**A.** Its viability is 76.9%.

**Q.** With `N#Cc1ccccc1Cn1c(=O)n(Cc2ccc(C(=O)NCc3ccco3)cc2)c(=O)c2ccccc21` as the compound, how does the viability read?
**A.** Its viability is 11% (active).

**Q.** With `CO[C@H]1C[C@@H]2CC[C@@H](C)[C@@](O)(O2)C(=O)C(=O)N2CCCC[C@H]2C(=O)O[C@H]([C@H](C)C[C@@H]2CC[C@@H](O)[C@H](OC)C2)CC(=O)[C@H](C)C=C(C)[C@@H](O)[C@@H](OC)C(=O)[C@H](C)C[C@H](C)C=CC=CC=C1C` as the compound, how does the viability read?
**A.** Its viability is 67.1%.

**Q.** With `COc1ccc(-n2cc(-c3ccccc3)c3c(N4CCN(CCO)CC4)ncnc32)cc1` as the compound, how does the viability read?
**A.** Its viability is 56.2%.

**Q.** For `O=C(O)c1cc(O)c2c(c1)C(=O)c1cccc(O)c1C2=O`, which viability is on record?
**A.** Its viability is 76.9%.

**Q.** Which viability does the source give for `C(=C\c1ccccc1)/CN1CCN(C(c2ccccc2)c2ccccc2)CC1` here?
**A.** Its viability is 71%.

**Q.** Which viability does the source give for `Oc1cccc(Nc2nc(NCC3CCCO3)c3ccccc3n2)c1` (configuration not stated) here?
**A.** The viability was 22.1% (active).

**Q.** Which viability does the source give for `O=S(=O)(c1cccc2cnccc12)N1CCCNCC1` here?
**A.** Its viability is 97.4%.

**Q.** For `O=C(Nc1ccc2nn(-c3ccccc3)nc2c1)c1ccc(Br)o1`, which viability is on record?
**A.** The viability was 9.49% (active).

**Q.** For `CCc1oc2ccccc2c1C(=O)c1cc(Br)c(O)c(Br)c1`, which viability is on record?
**A.** Its viability is 79%.

**Q.** For `O=C(Nc1ccc2oc(Cc3ccc(Cl)cc3)nc2c1)c1cccnc1`, which viability is on record?
**A.** Its viability is 37.9% (active).

**Q.** For `CC(=O)Nc1ccccc1OCC(=O)c1cc(C)n(Cc2cccs2)c1C`, which viability is on record?
**A.** Its viability is 85.8%.

**Q.** Which viability does the source give for `O=C(CCCN1CCC(O)(c2ccc(Cl)cc2)CC1)c1ccc(F)cc1` here?
**A.** Its viability is 84%.

**Q.** For `COC(=O)c1ccccc1NC(=O)Cn1c(-c2nonc2N)nc2ccccc21`, which viability is on record?
**A.** The viability was 15.7% (active).

**Q.** With `CCCCC[C@H](O)/C=C/[C@H]1C=CC(=O)[C@@H]1C/C=C\CCCC(=O)O` as the compound, how does the viability read?
**A.** Its viability is 67.4%.

**Q.** With `Cc1ccc(-c2cc(C(F)F)nc(NCC3CCCO3)n2)cc1` (configuration not stated) as the compound, how does the viability read?
**A.** Its viability is 100%.

**Q.** For `CCc1nnc(NC(=O)c2ccc(S(=O)(=O)N(CC(C)C)CC(C)C)cc2)o1`, which viability is on record?
**A.** Its viability is 32.9% (active).

**Q.** For `COc1ccc(Br)cc1-c1noc(-c2ccccc2)n1`, which viability is on record?
**A.** The viability was 78.5%.

**Q.** With `Fc1ccc(C(c2ccc(F)cc2)N2CCN(C/C=C/c3ccccc3)CC2)cc1` as the compound, how does the viability read?
**A.** Its viability is 76.7%.
